Drawing on PubChem BioAssay (Tox21), this text covers Potency and outcome for 15 compounds.

Assay [1] in a line: qHTS assay to identify small molecule antagonists of the thyroid receptor (TR) signaling pathway (AID 743065). Further: nearly all actives have a fitted effect of over 55% in size. Further: potency means the concentration at half of the fitted maximal effect. The method, boiled down:
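GH3.TRE-Luc rat pituitary cells carrying two TR response elements driving luciferase were plated for 4 h, given compound plus 1 nM T3 (final), and incubated 23.5 h at 37 C. ONE-Glo luminescence measured reporter inhibition; CellTiter-Fluor fluorescence tracked cytotoxicity.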

For assay [2], the system named is thyroid hormone receptor (rat, GH3 cells). Put plainly: qHTS assay to identify small molecule agonists of the thyroid receptor (TR) signaling pathway (AID 743066; calls by dose curve).
Assay [3] is described as follows: qHTS assay to identify small molecule antagonists of the estrogen receptor alpha (ER-alpha) signaling pathway - cell viability counter screen (AID 743074; calls by dose curve;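 further: HEK293 cells carrying ER-alpha-UAS-bla reporter stimulated with 17beta-estradiol; nearly all actives have a fitted effect of over 45% in size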).
Assay [4] in a line: qHTS assay to identify small molecule antagonists of the estrogen receptor alpha (ER-alpha) signaling pathway using the BG1 cell line - cell viability counter screen (AID 743081).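 Further: compound given together with 17beta-estradiol as the ER stimulus; series mostly up to about 70 µM; nearly all actives have a fitted effect of over 45% in size.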
Another assay has as its target Aromatase (Homo sapiens) (UniProt P11511). Put plainly: qHTS assay to identify aromatase inhibitors (AID 743083). Further: series mostly up to about 70 µM; nearly all actives have a fitted effect of over 55% in size.
A short description of assay [5]: qHTS assay to identify aromatase inhibitors - cell viability counter screen (AID 743084).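 Further: cells stimulated with testosterone during compound exposure; nearly all actives have a fitted effect of over 55% in size.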
In assay [6] the target is Aryl hydrocarbon receptor (Homo sapiens) (UniProt P35869). The assay can be described thus: qHTS assay to identify small molecule that activate the aryl hydrocarbon receptor (AhR) signaling pathway (AID 743085).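 Further: HG2L7.5c1 human HepG2 liver cells with stably integrated DRE-driven firefly reporter; series mostly up to about 70 µM; nearly all actives have a fitted effect of over 15% in size.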 The gist of the method:
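Compounds were tested in HepG2 hepatocellular carcinoma cells harbouring a stably integrated luciferase gene under control of 20 DREs. Increased reporter signal after 24 h treatment at 37C was taken as AhR activation.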

Assay [7] is described as follows: qHTS assay to identify small molecule that activate the aryl hydrocarbon receptor (AhR) signaling pathway - cell viability counter screen (AID 743086).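 Further: HepG2 liver cells carrying the AhR DRE luciferase reporter; series mostly up to about 70 µM; nearly all actives have a fitted effect of over 45% in size.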 The method, boiled down:
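HepG2-AhR-luc (HG2L7.5c1) cells, 4000/well, were preincubated 5 h at 37C, exposed to compound in qHTS format for 24 hr at 37C, then given CellTiter-Fluor for 30 min; viability was read as fluorescence in the reporter wells.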

Assay [8] addresses Peroxisome proliferator-activated receptor gamma (Homo sapiens) (UniProt P37231). Put plainly: qHTS assay to identify small molecule agonists of the peroxisome proliferator-activated receptor gamma (PPARg) signaling pathway (AID 743094; active means well fitted activation curve with a large enough effect in the signal ratio in the repeat runs, not every such curve was filed as active; inconclusive means weak or mixed curves, or effect the other way; inactive means no such curve, though single readings can be large or run the other way; the % refers to the signal ratio). The gist of the method:
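GeneBLAzer PPARg UAS-bla HEK293H cells were plated, rested 5 h, then exposed to compounds for 17 h at 37C. Beta-lactamase activity was read by LiveBLAzer B/G FRET substrate fluorescence after 1 h at room temperature.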

For assay [9] the target is unchanged. Put plainly: qHTS assay to identify small molecule antagonists of the peroxisome proliferator-activated receptor gamma (PPARg) signaling pathway (AID 743191; calls by dose curve; further: series mostly up to about 63 µM; nearly all actives have a fitted effect of over 30% in size). The method, boiled down:
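GeneBLAzer PPARg UAS-bla HEK293H cells carrying a UAS-driven beta-lactamase reporter were plated at 3000 cells/well, preincubated 5 h at 37C, then given compound for 17 h at 37C; LiveBLAzer B/G FRET substrate was read after 1 h at room temperature.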

Assay [10] in a line: qHTS assay for small molecule agonists of the antioxidant response element (ARE) signaling pathway (AID 743202; active means well fitted activation curve with a large enough effect in the signal ratio in the repeat runs, not every such curve was filed as active; inconclusive means weak or mixed curves, or effect the other way; inactive means no such curve, though single readings can be large or run the other way; the % refers to the signal ratio; further: potency means the concentration at half of the fitted maximal effect). The method, boiled down: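 Read-out: LiveBLAzer B/G FRET substrate fluorescence after 2 h at room temperature, following 16 h compound treatment at 37 C of HepG2 cells carrying an ARE-driven beta-lactamase reporter.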
Assay [11] in a line: qHTS assay for small molecule agonists of the antioxidant response element (ARE) signaling pathway - cell viability counter screen (AID 743203; calls by dose curve; further: nearly all actives have a fitted effect of over 55% in size). The gist of the method:
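ARE-bla HepG2 cells were plated, rested 5 h at 37C/5% CO2, then exposed to compounds in DMSO for 16 h. Viability was read as CellTiter-Glo luminescence after 30 min at room temperature, in the same wells as the ARE screen.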

Assay [12] is described as follows: qHTS assay for small molecule activators of the heat shock response signaling pathway - cell viability counter screen (AID 743209). Further: nearly all actives have a fitted effect of over 50% in size. The method, boiled down: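 HSE-bla HeLa cells plated overnight, then exposed to Tox21 compounds (23 nL in DMSO) for 5 h at 37 C. After the bla reporter read, CellTiter-Glo was added in the same wells and luminescence read after 30 min at room temperature.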

Assay [13] in a line: qHTS assay for small molecule activators of the heat shock response signaling pathway (AID 743210; active means well fitted activation curve with a large enough effect in the signal ratio in the repeat runs, with a control signal flat, not every such curve was filed as active; inconclusive means weak or mixed curves; the % refers to the signal ratio; further: series mostly up to about 63 µM). The gist of the method: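 HSE-bla HeLa cells (beta-lactamase reporter under heat shock response elements) were exposed to compounds for 5 h at 37 C, then loaded with LiveBLAzer B/G FRET substrate for 2.5 h at room temperature before fluorescence reading.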
Assay [14] can be described thus: qHTS assay to identify small molecule agonists of the peroxisome proliferator-activated receptor delta (PPARd) signaling pathway - cell viability counter screen (AID 743211). Further: nearly all actives have a fitted effect of over 55% in size. The gist of the method: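 Counter screen for cytotoxicity run in parallel with the PPARd reporter screen. Beta-lactamase reporter HEK293H cells exposed to compounds 17 h; ATP-based CellTiter-Glo luminescence quantified viability.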

The target of assay [15] is Estrogen receptor (Homo sapiens) (UniProt P03372). Put plainly: qHTS assay to identify small molecule agonists of the estrogen receptor alpha (ER-alpha) signaling pathway (AID 743075; calls by dose curve;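 further: HEK293 GripTite cells with ER-alpha and UAS-driven beta-lactamase reporter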; further: potency means the concentration at half of the fitted maximal effect).
A short description of assay [16]: qHTS assay to identify small molecule antagonists of the peroxisome proliferator-activated receptor gamma (PPARg) signaling pathway - cell viability counter screen (AID 743194). Further: nearly all actives have a fitted effect of over 55% in size. The gist of the method: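 PPARg-UAS-bla HEK293H cells were plated, rested 5 h at 37 C, then treated with compounds plus rosiglitazone (50 nM final) for 17 h at 37 C; viability was then read by CellTiter-Glo luminescence after 30 min at room temperature.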

Assay [17] concerns the target Estrogen receptor (Homo sapiens) (UniProt P03372). The assay can be described thus: qHTS assay to identify small molecule agonists of the estrogen receptor alpha (ER-alpha) signaling pathway using the BG1 cell line (AID 743079). Further: nearly all actives have a fitted effect of over 20% in size. Further: potency means the concentration at half of the fitted maximal effect.
A short description of assay [18]: qHTS assay to identify small molecule antagonists of the estrogen receptor alpha (ER-alpha) signaling pathway using the BG1 cell line (AID 743080; calls by dose curve;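 further: BG1 cells stimulated with 17beta-estradiol alongside compound; series mostly up to about 70 µM; nearly all actives have a fitted effect of over 25% in size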). The method, boiled down:
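Quantitative HTS on the Tox21 10K library: BG1 cells with endogenous ER-alpha and ERE-luciferase reporter, 17beta-estradiol stimulation, 21.5 h compound exposure, luminescence endpoint with parallel fluorescence cytotoxicity counter-read.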

The source made the active and inactive calls. Unless noted, the call rests on the fitted dose curve; in most records, active means well fitted curve in the direction sought with a large enough effect in the repeat runs; inconclusive means weak or mixed curves; inactive means no such curve, though single readings can be large; an effect the other way counts as inactive or inconclusive.

Aromatase (Homo sapiens), sequence (P11511 whole entry, looked up): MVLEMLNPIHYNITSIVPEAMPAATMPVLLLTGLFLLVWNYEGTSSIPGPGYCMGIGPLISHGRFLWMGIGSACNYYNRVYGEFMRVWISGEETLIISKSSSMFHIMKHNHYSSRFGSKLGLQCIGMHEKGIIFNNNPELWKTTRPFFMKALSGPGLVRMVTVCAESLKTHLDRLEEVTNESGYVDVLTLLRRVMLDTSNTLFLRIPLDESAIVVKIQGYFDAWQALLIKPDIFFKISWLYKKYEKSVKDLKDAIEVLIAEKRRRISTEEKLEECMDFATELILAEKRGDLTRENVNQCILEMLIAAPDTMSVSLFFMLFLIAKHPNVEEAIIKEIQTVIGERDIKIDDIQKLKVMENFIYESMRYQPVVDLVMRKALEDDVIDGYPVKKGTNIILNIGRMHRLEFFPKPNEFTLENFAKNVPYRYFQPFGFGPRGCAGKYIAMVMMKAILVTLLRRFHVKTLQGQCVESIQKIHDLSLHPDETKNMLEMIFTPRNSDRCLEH
Aryl hydrocarbon receptor (Homo sapiens), sequence (P35869 whole entry, looked up): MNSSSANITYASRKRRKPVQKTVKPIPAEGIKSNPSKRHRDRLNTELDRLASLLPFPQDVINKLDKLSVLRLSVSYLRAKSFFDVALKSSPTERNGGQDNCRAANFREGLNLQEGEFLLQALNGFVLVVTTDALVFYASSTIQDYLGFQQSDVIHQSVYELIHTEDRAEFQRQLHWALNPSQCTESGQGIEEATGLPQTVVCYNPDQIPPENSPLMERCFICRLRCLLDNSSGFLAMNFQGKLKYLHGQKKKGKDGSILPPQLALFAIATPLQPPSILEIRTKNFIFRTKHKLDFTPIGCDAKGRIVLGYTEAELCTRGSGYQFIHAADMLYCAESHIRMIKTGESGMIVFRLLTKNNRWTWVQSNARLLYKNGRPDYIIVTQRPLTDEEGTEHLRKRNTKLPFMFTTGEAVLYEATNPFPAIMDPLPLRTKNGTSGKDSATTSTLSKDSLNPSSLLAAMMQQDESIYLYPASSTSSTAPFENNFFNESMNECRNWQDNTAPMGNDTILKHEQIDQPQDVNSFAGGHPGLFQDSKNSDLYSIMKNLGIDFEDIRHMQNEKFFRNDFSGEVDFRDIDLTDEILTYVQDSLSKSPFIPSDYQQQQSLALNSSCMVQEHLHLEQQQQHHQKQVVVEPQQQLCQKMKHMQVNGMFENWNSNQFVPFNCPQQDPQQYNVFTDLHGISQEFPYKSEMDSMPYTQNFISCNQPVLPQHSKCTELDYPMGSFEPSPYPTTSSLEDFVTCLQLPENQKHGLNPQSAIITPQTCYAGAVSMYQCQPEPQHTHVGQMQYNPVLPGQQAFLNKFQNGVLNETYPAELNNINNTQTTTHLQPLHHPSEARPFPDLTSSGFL
Estrogen receptor (Homo sapiens), sequence (P03372 whole entry, looked up): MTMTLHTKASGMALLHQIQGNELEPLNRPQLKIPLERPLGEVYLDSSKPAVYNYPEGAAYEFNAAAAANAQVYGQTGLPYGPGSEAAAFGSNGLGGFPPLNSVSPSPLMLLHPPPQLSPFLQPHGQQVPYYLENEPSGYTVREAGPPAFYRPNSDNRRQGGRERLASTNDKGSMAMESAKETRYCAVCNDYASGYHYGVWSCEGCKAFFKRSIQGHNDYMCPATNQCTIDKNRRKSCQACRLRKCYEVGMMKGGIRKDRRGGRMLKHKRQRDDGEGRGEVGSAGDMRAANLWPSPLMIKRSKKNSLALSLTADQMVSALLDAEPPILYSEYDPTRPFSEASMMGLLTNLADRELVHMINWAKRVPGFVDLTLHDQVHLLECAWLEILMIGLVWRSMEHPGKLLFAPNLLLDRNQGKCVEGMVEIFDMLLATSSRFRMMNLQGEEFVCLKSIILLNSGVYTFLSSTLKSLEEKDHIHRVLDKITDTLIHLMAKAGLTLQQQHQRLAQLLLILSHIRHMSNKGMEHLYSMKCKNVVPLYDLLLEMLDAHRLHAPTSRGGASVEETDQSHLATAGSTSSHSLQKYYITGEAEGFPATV
Peroxisome proliferator-activated receptor gamma (Homo sapiens), sequence (P37231 whole entry, looked up): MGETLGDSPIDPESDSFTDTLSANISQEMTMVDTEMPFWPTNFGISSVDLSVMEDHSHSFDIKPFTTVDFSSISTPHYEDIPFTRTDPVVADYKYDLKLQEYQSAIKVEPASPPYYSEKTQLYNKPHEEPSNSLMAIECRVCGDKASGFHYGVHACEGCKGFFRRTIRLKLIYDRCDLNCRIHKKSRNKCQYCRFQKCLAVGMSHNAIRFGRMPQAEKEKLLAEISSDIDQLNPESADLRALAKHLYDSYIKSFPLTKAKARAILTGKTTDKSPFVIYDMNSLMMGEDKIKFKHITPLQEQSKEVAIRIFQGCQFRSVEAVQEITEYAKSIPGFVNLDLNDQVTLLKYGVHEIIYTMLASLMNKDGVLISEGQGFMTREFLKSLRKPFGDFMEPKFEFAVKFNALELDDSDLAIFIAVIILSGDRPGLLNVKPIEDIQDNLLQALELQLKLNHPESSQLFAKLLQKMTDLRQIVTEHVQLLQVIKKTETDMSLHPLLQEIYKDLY

`CCCCCCCCC1CO1` (stereo not given): the Potency result (in assay [1]; in assay [2]; in [3]; with Aromatase (Homo sapiens); in assay [6]; in [10]) was “inactive” in each case. In addition, in [12], the Potency entry was “inactive”. Moreover, the compound was called inactive in [4], in assay [5], in assay [7], in assay [8], in [9] and in assay [11]. The result in assay [13] and in [14] was inactive.
`C/C(Cl)=C/CCl`: the Potency entry (in assay [1]; in [2]; in assay [3]; in assay [15]; in the assay with Aromatase (Homo sapiens); in assay [6]) was “inactive” in each case. The result in assay [4], in assay [5], in [8], in assay [9], in assay [16] and in assay [11] was inactive. Moreover, the compound was classed as inactive in assay [13] and in assay [14]. In assay [10], the Potency is 31.2 µM (active).
For the compound `C=C(C)C(=O)OCCCC`, the Potency result (in [1]; in assay [2]; in [3]; in the assay with Aromatase (Homo sapiens); in [6]; in [10]) was “inactive” throughout. For the same compound, the Potency result in assay [12] was “inactive”. In addition, the result in assay [4], in assay [5], in assay [7], in [8], in assay [9] and in assay [16] was inactive. For the same compound, the compound was classed as inactive in assay [11] and in assay [13].
On to `O=c1c(O)c(O)c1=O`, for which the Potency entry (in assay [1]; in assay [2]; in assay [3]; with Aromatase (Homo sapiens); in assay [6]; in assay [10]) was “inactive” in each case. The Potency entry in assay [12] was “inactive”. Further, the compound was classed as inactive in assay [4], in assay [5], in assay [7], in assay [8], in assay [9] and in assay [16]. The outcome in assay [11] and in [13] was inactive.
As to `CC(C)(Sc1cc(C(C)(C)C)c(O)c(C(C)(C)C)c1)Sc1cc(C(C)(C)C)c(O)c(C(C)(C)C)c1`, the Potency entry (in [1]; in assay [2]; in assay [3]; with Aromatase (Homo sapiens); in assay [6]; in assay [10]) was “inactive” in each case. For the same compound, the call in [4], in assay [5], in assay [7], in [8], in assay [9] and in assay [16] was inactive. In addition, the compound was classed as inactive in [11], in assay [13] and in assay [14].
Consider `CCCCCC(=O)CC`, for which the Potency entry (in assay [1]; in [2]; in [3]; with Aromatase (Homo sapiens); in assay [6]; in assay [10]) was “inactive” in each case. Also, the call in assay [4], in assay [5], in assay [7], in assay [8], in assay [16] and in assay [11] was inactive. In assay [13], the outcome was inactive.
Turning to `O=C(c1ccccc1)c1cccc(O)c1`, the Potency entry (in assay [1]; in assay [2]; in assay [3]; in the assay with Aromatase (Homo sapiens); in assay [6]; in assay [12]) was “inactive” each time. In addition, the Potency in assay [15] is 49.7 µM [inconclusive] (active); in assay [17] it was 15.6 µM (active). Moreover, the result in [4], in [5], in assay [7], in assay [8], in [11] and in assay [13] was inactive. Further, the compound was called inactive in [14].
Consider `C=C(C)C(=O)OCCOC1CC2CC1C1C=CCC21` (stereo not given), for which the Potency result (in assay [1]; in assay [2]; in [3]; with Aromatase (Homo sapiens); in [6]; in assay [10]) was “inactive” in each case. Besides, in assay [12], the Potency result was “inactive”. Also, the compound was called inactive in assay [4], in assay [5], in [7], in [8], in [9] and in assay [16]. Moreover, the outcome in assay [11], in [13] and in assay [14] was inactive.
As to `O=C[C@@H](O)[C@H](O)[C@H](O)CO`, the Potency entry (in [1]; in assay [2]; in assay [3]; in the assay with Aromatase (Homo sapiens); in assay [6]; in assay [10]) was “inactive” each time. Further, the Potency entry in assay [12] is “inactive”. Also, the call in assay [4], in assay [5], in [7], in [8], in assay [11] and in assay [13] was inactive. Also, the compound was classed as inactive in assay [14].
As to `CSC(=O)c1cccc2nnsc12`, the Potency result in [1], in assay [2], in assay [3], in assay [15], in [17] and in [18] was “inactive” in each case. For the same compound, the Potency entry (with Aromatase (Homo sapiens); in [6]; in assay [10]; in assay [12]) was “inactive” in each case. Besides, the call in assay [4], in [5], in assay [7], in assay [8], in [16] and in [13] was inactive. Moreover, in [14], the result was inactive.
With `NC(=O)CC[C@@H](N)C(=O)O`, the Potency result (in [1]; in [2]; in assay [3]; with Aromatase (Homo sapiens); in assay [6]; in assay [12]) was “inactive” in each case. The result in [4], in assay [5], in assay [7], in assay [8], in assay [16] and in assay [13] was inactive. Besides, in [14], the compound was classed as inactive.
In the case of `C=CCN1CCc2nc(N)sc2CC1`, the Potency entry (in [1]; in assay [2]; in [3]; with Aromatase (Homo sapiens); in assay [6]; in [10]) was “inactive” in each case. The Potency entry in assay [12] was “inactive”. Further, the result in [4], in assay [5], in assay [7], in assay [8], in [9] and in [16] was inactive. The call in assay [13] and in assay [14] was inactive.
On to `CCOC(=O)c1ccc(N(C)C)cc1`, for which the Potency entry (in assay [1]; in [2]; in [3]; in [15]; with Aromatase (Homo sapiens); in assay [12]) was “inactive” each time. Also, the Potency in assay [17] was 54.5 µM (active). For the same compound, the result in [4], in assay [5], in assay [7], in [8], in assay [16] and in assay [11] was inactive. In addition, the compound was classed as inactive in [14].
For `O=C(O)CCC(=O)Nc1ccc(S(=O)(=O)Nc2nccs2)cc1`, the Potency result (in assay [1]; in assay [2]; in [3]; with Aromatase (Homo sapiens); in assay [6]; in [10]) was “inactive” throughout. Besides, the Potency result in [12] is “inactive”. Further, the compound was called inactive in [4], in [5], in assay [7], in assay [8], in assay [16] and in assay [13]. In [14], the result was inactive.
As to `CCCCCCCCCCCCCCCC/C=C/C1CC(=O)OC1=O` (stereo not given), in assay [1], the Potency was 29.7 µM (active). The Potency result (in [2]; in assay [3]; with Aromatase (Homo sapiens); in assay [6]; in assay [10]; in assay [12]) was “inactive” each time. Also, the call in assay [4], in [5], in assay [7], in assay [8], in [16] and in assay [11] was inactive. Further, the compound was called inactive in assay [13].
